The whole screen tested about 52,000 compounds, of which about 1,700 (3.3%) were called active. Cut-off read from the data, not from the text of the source: active = survival mostly below about 52% (no sharp cut-off); inactive = mostly above about 56%. What follows is part of a selection rich in actives, with near analogues and random picks from the rest.
The molecules below were run on Wild type (assay: growth inhibition of S. aureus wild type versus tarO mutant, primary screen, teichoic acid synthesis inhibitors, RN4220, OD600 (AID 463173)). Settings: S. aureus RN4220 wild type/DeltatarO growth, OD600, 18 h, hits give low values, screened at 18.75 µg/mL (by protocol).

| Compound | survival |
| --- | --- |
| Cc1cccc(NC(=O)c2c(NC(=O)C(F)(F)F)sc3c2CCCCC3)c1 | -3% (active) |
| O=C1c2[nH]nc(-c3ccccc3O)c2C(c2ccc(Cl)cc2)N1Cc1ccco1 (stereo not drawn) | -1% (active) |
| O=C(CSc1nc(-c2ccccc2F)nc2cc(=O)[nH]n12)Nc1cccc(C(F)(F)F)c1 | 69% (inactive) |
| CC1CCCCN1CCCNC(=O)c1[nH]c2ccccc2c1Sc1ccc(Cl)cc1 (stereo not drawn) | -1% (active) |
| Cc1cc(C)c(Cn2c(C3CC(=O)N(c4ccc(F)cc4)C3)nc3ccccc32)c(C)c1 (stereo not drawn) | 86% (inactive) |
| O=C(Oc1cccc2cccnc12)c1ccccc1 | 1% (active) |
| COc1ccccc1Nc1nc(-c2ccccc2F)nc2ccccc12 | 73% (inactive) |
| COc1ccc(-c2nc(CCNC(=O)Cc3ccc(F)cc3)cs2)cc1 | 134% (inactive) |
| CCN1CCC(N(Cc2cccc(OC)c2)C(=O)Nc2cccc(C)c2C)CC1 | -3% (active) |
| O=C(CCS(=O)(=O)c1ccccc1)N(Cc1cccnc1)c1nc2ccc(F)cc2s1 | 124% (inactive) |
| Cn1c(=O)c2c(nc(NCc3ccccc3)n2Cc2ccccc2)n(C)c1=O | 79% (inactive) |
| CCOc1ccccc1NC(=O)c1ccc(F)c(S(=O)(=O)N2CCN(c3ccc(F)cc3)CC2)c1 | 60% (inactive) |
| O=C(NC1CCCCC1)c1cc2c(Cl)nc3ccccc3c2s1 | 77% (inactive) |
| Cc1ccc(-c2nc(N3CCN(c4ccccc4Cl)CC3)c3ccccc3n2)cc1 | 62% (inactive) |
| COc1ccc(CNC(=O)Cn2nc(N3CCN(c4ccccc4)CC3)ccc2=O)c(OC)c1 | -4% (active) |
| Cc1ccc(CNC(=O)C2CCN(S(=O)(=O)c3cn(C)cn3)CC2)cc1 | 82% (inactive) |
| Cc1ccc(Cn2c(C(C)NC(=O)c3ccccc3)nc3ccccc32)cc1 (stereo not drawn) | 91% (inactive) |
| Cc1ccc(NC(=O)c2cccc(NC(=O)N3CCSc4ncccc43)c2)cc1F | 92% (inactive) |
| CCC(C)NS(=O)(=O)c1ccc(N2CCCCS2(=O)=O)cc1 (stereo not drawn) | 135% (inactive) |
| O=C(NC1CCCC1)C(c1ccccc1)N(C(=O)c1ccco1)C1CCCC1 (stereo not drawn) | 88% (inactive) |
| CC(=O)c1ccc(NC(=O)COCc2cc(-c3ccco3)on2)cc1 | 129% (inactive) |
| CCC(C)Sc1oc(-c2ccco2)nc1S(=O)(=O)c1ccc(Cl)cc1 (stereo not drawn) | 25% (inactive) |
| COc1ccc(C(=O)NCC(c2ccc3c(c2)OCO3)N2CCN(C)CC2)cc1 (stereo not drawn) | 60% (inactive) |
| Cc1cccc(N2CCN(C(c3ccccc3)c3nnc(-c4ccccc4Cl)o3)CC2)c1C (stereo not drawn) | 52% (inactive) |
| Cc1cc(C)cc(-n2c(SCC(=O)N3CCc4ccccc43)nc3c([nH]c4ccccc43)c2=O)c1 | 14% (active) |
| Cc1c(Cl)cccc1-n1ncc(C(=O)NC2CCCCC2)c1C1CCN(C(=O)OC(C)(C)C)CC1 | 75% (inactive) |
| Cc1ccc(NC(=O)CCn2nc(-c3ccccc3)c3ccccc3c2=O)c(C)c1 | 75% (inactive) |
| COc1ccc2nc3oc(C(=O)NCc4ccccc4OC)cc3cc2c1 | 88% (inactive) |
